“And” between values parts separate entries of the source, which are not always exact repeats. Equal entries are not always repeated. Screen size: about 5,500 compounds; about 2,000 (36%) were called active. Roughly 18% stayed inconclusive and do not appear here. No stated cut-off is given here; in the data, active means normalized growth mostly below about 0.91 (no sharp cut-off); inconclusive means no clear call, values can overlap the other calls; inactive means mostly above about 0.92. The list shows a part of the results.
Experiment: chemical genetic growth profiling, strain panel (AID 1159580);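 further: tested at 20 µM; growth read once vehicle control cultures reached saturation at 30 °C; 1 = growth at the plate median or of vehicle wells; lower values mean less growth of the strain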
Conditions: S. cerevisiae deletion strains, growth OD

Measured: normalized growth

CC1(C)S[C@@H]2[C@H](NC(=O)Cc3ccccc3)C(=O)N2[C@H]1C(=O)O
inactive: locus YAL021C, strain ccr4, hits give low values 1.03 | locus YAL026C, strain drs2, hits give low values 1.04 | locus YAL030W, strain snc1, hits give low values 1.03 | locus YBL061C, strain skt5, hits give low values 1.04 | locus YBR009C, strain hhf1, hits give low values 1.03 | locus YBR021W, strain FUR4, hits give low values 1.01 | locus YBR023C, strain chs3, hits give low values 1.04 | locus YBR171W, strain sec66, hits give low values 1.04 | locus YBR229C, strain ROT2, hits give low values 1 | locus YBR231C, strain swc5, hits give low values 1.02 | locus YBR279W, strain paf1, hits give low values 1.02 | locus YCL011C, strain gbp2, hits give low values 1.04 | locus YCL016C, strain dcc1, hits give low values 1.03 | locus YCL029C, strain bik1, hits give low values 1.02 | locus YCL061C, strain MRC1, hits give low values 1.02 | locus YCL069W, strain vba3, hits give low values 1.04 | locus YCR088W, strain abp1, hits give low values 1.03 | locus YDL005C, strain med2, hits give low values 1.02 | locus YDL035C, strain GPR1, hits give low values 1.01 | locus YDL040C, strain nat1, hits give low values 1.03 | locus YDL074C, strain BRE1, hits give low values 1.01 | locus YDL101C, strain DUN1, hits give low values 1.01 | locus YDL134C, strain PPH21, hits give low values 1 | locus YDL185W, strain tfp1, hits give low values 1 | locus YDL192W, strain arf1, hits give low values 1.02 | locus YDR001C, strain nth1, hits give low values 1.01 | locus YDR069C, strain doa4, hits give low values 1 | locus YDR101C, strain arx1, hits give low values 1.02 | locus YDR137W, strain rgp1, hits give low values 1.03 | locus YDR150W, strain NUM1, hits give low values 1 | locus YDR159W, strain sac3, hits give low values 1.02 | locus YDR162C, strain NBP2, hits give low values 1.01 | locus YDR195W, strain ref2 1.01 | locus YDR297W, strain sur2, hits give low values 1.01 | locus YDR318W, strain mcm21, hits give low values 1.02 | locus YDR334W, strain swr1, hits give low values 1.04 | locus YDR335W, strain msn5, hits give low values 1.03 | locus YDR388W, hits give low values 1.02 | locus YDR392W, strain spt3, hits give low values 0.994 | locus YDR502C, strain sam2, hits give low values 1.02 | locus YEL003W, strain gim4, hits give low values 1.03 | locus YEL037C, strain rad23, hits give low values 1.03 | locus YEL061C, strain CIN8 (second series), hits give low values 1.02 | locus YEL061C, strain CIN8, hits give low values 1 | locus YER015W, strain faa2, hits give low values 1.03 | locus YER016W, strain bim1, hits give low values 1.02 | locus YER110C, hits give low values 1.03 | locus YER111C, strain swi4, hits give low values 1.01 | locus YER155C, strain BEM2 (second series), hits give low values 1.03 | locus YER155C, strain BEM2, hits give low values 0.999 | locus YER167W, strain BCK2, hits give low values 1 | locus YFR010W, strain ubp6, hits give low values 1.03 | locus YGL078C, strain dbp3, hits give low values 1.01 | locus YGL086W, strain mad1, hits give low values 1.01 | locus YGL167C, strain pmr1, hits give low values 1.04 | locus YGL173C, strain kem1, hits give low values 1.05 | locus YGL227W, strain vid30, hits give low values 1.05 | locus YGL240W, strain doc1, hits give low values 0.993 | locus YGL248W, strain PDE1, hits give low values 1.01 | locus YGL253W, strain hxk2, hits give low values 1.04 | locus YGR078C, strain PAC10, hits give low values 1.01 | locus YGR135W, strain pre9, hits give low values 1.02 | locus YGR252W, strain gcn5, hits give low values 0.994 | locus YHR013C, strain ard1, hits give low values 1.03 | locus YHR027C, strain rpn1, hits give low values 1.01 | locus YHR030C, strain SLT2, hits give low values 1.01 and 0.977 | locus YHR079C, strain IRE1 (second series), hits give low values 1.03 | locus YHR079C, strain IRE1, hits give low values 0.981 | locus YHR094C, strain hxt1, hits give low values 1.02 | locus YHR129C, strain ARP1, hits give low values 0.999 | locus YHR142W, strain chs7, hits give low values 1.06 | locus YHR200W, strain rpn10, hits give low values 1.02 | locus YIL066C, strain RNR3, hits give low values 1 | locus YIL073C, strain SPO22, hits give low values 1.05 | locus YIL125W, strain kgd1, hits give low values 1.01 | locus YIR030C, strain dcg1, hits give low values 1.02 | locus YJL092W, strain hpr5, hits give low values 1.03 | locus YJL095W, strain BCK1 (second series), hits give low values 1.02 | locus YJL095W, strain BCK1, hits give low values 1 and 0.971 | locus YJL115W, strain asf1, hits give low values 1.03 | locus YJL129C, strain trk1, hits give low values 1.05 | locus YJL134W, strain LCB3, hits give low values 1.01 | locus YJL154C, strain vps35, hits give low values 1.03 | locus YJL164C, strain tpk1, hits give low values 1.04 | locus YJL166W, strain qcr8, hits give low values 1.01 | locus YJL168C, strain set2, hits give low values 1.02 | locus YJL187C, strain SWE1 (second series), hits give low values 1 | locus YJR043C, strain POL32, hits give low values 1

From PubChem BioAssay AID1159580 (chemical genetic matrix, 2015)
